The text below walks through data of PubChem BioAssay AID1063 (University of Pittsburgh Molecular Library Screening Center, 2008).

About 18,000 (9%) of roughly 200,000 compounds were called active. This excerpt belongs to a sample that is enriched for actives. Values without a mark were called inactive. Rule as the data show it: active = inhibition above about 50%; inactive = the rest.

This test is described as follows: Leishmania major promastigote growth inhibition, primary screen (AID 1063).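 Also: promastigotes grown with compound for 44 hours at 28 °C.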 Particulars: Leishmania major promastigotes, resazurin fluorescence viability; at 10 µM; active compounds read high. A general note: Resazurin is reduced to fluorescent resorufin, in cell work by metabolically active cells.
As for `CN(c1ccccc1)S(=O)(=O)c1ccc(Cl)c(C(=O)OCC(N)=O)c1`, the inhibition was -0.01%.

As for `Cc1cc(C)c(OCCN2CC(C)OC(C)C2)c(Br)c1` (stereo not given), the inhibition is 88.1% (active).

Turning to `Cc1cc(C)cc(OCC(=O)NCc2cc(C)nc3ccccc23)c1`, the inhibition was 36.5%.

In the case of `Fc1ccccc1/C=C1\CCCC2=C1Nc1ncnn1C2c1ccccc1F` (stereo not given), the inhibition was 98.9% (active).

Consider `CC(=O)Nc1ccccc1OC(=O)N1CCOCC1`, for which the inhibition was -2.48%.

In the case of `Cc1ccc(N/N=C2\COC(C)(C)CC2=O)cc1`, the inhibition was 0.62%.

Take `CCOc1ccc(CN(Cc2ccco2)C(c2cccs2)c2nnnn2C(C)(C)C)cc1` (stereo not given): the inhibition was 73% (active).

For the molecule `Cc1ccc(NC(=S)N(CCCN2CCCC2)Cc2cccn2Cc2ccc(Cl)cc2)cc1`, the inhibition is 99.7% (active).

Consider `CCOC(=O)c1sc(C)c2c1NC(C)(c1cccc3ccccc13)NC2=O` (stereo not given), for which the inhibition is 97.3% (active).

Regarding `C=Cn1c(C(=O)O)ccc1-c1ccc(OC)cc1`, the inhibition was -4.56%.

Take `CCOc1ccccc1N1CCN(C(=O)COc2ccc3c(C)cc(=O)oc3c2)CC1`: the inhibition was 43.7%.

For the molecule `Cc1c(CCO)sc[n+]1CC(=O)OC12CC3CC(CC(C3)C1)C2`, the inhibition is 30.7%.

Turning to `COc1ccc(C(=O)COC(=O)c2ccc3ccccc3n2)cc1`, the inhibition is -7.38%.

As for `CCCCCNC(=O)c1cccnc1SCC(=O)Nc1ccccc1OC`, the inhibition was 54% (active).

As for `CS(=O)(=O)N(CC(=O)N1CCN(Cc2ccccc2)CC1)c1ccc2c(c1)OCCO2`, the inhibition was -0.45%.

In the case of `COc1ccc(C2NC(=S)NC3=C2CCc2ccccc23)cc1OC` (stereo not given), the inhibition was 57.7% (active).

For `CC1=C(C(=O)N(C)C)C(c2ccccc2OC(F)F)NC(=O)N1` (stereo not given), the inhibition is -4.21%.

Regarding `Cc1ccc(SCCC(=O)OCC(=O)Nc2ncc(Cl)cc2Cl)cc1`, the inhibition was -4.94%.

For the molecule `O=S(=O)(c1ccccc1)N(CC(O)CN1CCCCC1)c1ccccc1` (stereo not given), the inhibition is 45%.

For `CCCC(c1nnnn1C(C)(C)C)N1CCN(Cc2ccccc2)CC1` (stereo not given), the inhibition was -6.34%.

Consider `CCCCN(C(=O)c1ccc(OC(F)(F)F)cc1)c1c(N)n(CCC)c(=O)[nH]c1=O`, for which the inhibition was -4.12%.

For the molecule `CC(C)c1ccc(/C=C/C(=O)NNC(=O)c2cccnc2)cc1`, the inhibition was -0.93%.

As for `O=[N+]([O-])c1cccc(S(=O)(=O)N2CCCCCC2)c1`, the inhibition was 36.7%.

Consider `CC1CCCN(S(=O)(=O)c2ccc(C(=O)Nc3nnc(-c4ccncc4)o3)cc2)C1` (stereo not given), for which the inhibition is 12.2%.

For `CC(C)N(Cc1nc(-c2ccc3c(c2)OCO3)no1)CC1CCC(=O)N1` (stereo not given), the inhibition was -6.4%.

Take `Cc1ccc(-n2c(C)cc(C(=O)CN3C(=O)C(=O)N(C4CCCC4)C3=O)c2C)cc1`: the inhibition is -5.85%.

On to `COc1ccc(C2CC(=O)Nc3sc(=N)c4c(N)c(C#N)c(N)nc4c32)cc1OC` (stereo not given), for which the inhibition is -5.32%.

Turning to `Cc1nn(CC(=O)NCc2ccccn2)c(C)c1[N+](=O)[O-]`, the inhibition was -2.73%.

As to `CC(C)C(NC(=O)C1CCC(C(C)(C)C)CC1)C(=O)NCCCN1CCCCC1` (stereo not given), the inhibition is 4.42%.

In the case of `Cc1ccc(C(=O)N2CCN(S(=O)(=O)N3CCOCC3)CC2)cc1`, the inhibition was -2.24%.

Take `COc1ccc(OCC(=O)Nc2cc(C)c(Cl)cc2OC)c([N+](=O)[O-])c1`: the inhibition is 0.64%.

For `COc1ccc(Cn2c(-c3ccc(Cl)cc3)c[n+]3ccccc23)cc1`, the inhibition is 99.2% (active).

For `N=c1c2c3c(sc2ncn1N)CCCCC3`, the inhibition is -0.23%.

As to `O=C(Nc1ccc(F)cc1)N1CCN(c2ccc(F)cc2)CC1`, the inhibition is -0.19%.

With `Cn1cc([N+](=O)[O-])c(C(=O)Nc2ccc3c(c2)OCCO3)n1`, the inhibition was 10.7%.

`CCCc1[nH]nc2c1C(c1ccc(OC(=O)c3ccco3)cc1)C(C#N)=C(N)O2` (stereo not given): the inhibition is 15.8%.

`CCCC(=O)N1CCc2[nH]c3ccccc3c2C1`: the inhibition was -2.11%.

`O=C(Cc1ccccc1Cl)N1CCN(c2ccccn2)CC1`: the inhibition is -2.27%.

Regarding `Fc1ccc(N2CCN(Cc3cnc(Oc4ccc(Br)cc4)s3)CC2)cc1`, the inhibition was -8.09%.

Consider `COC(=O)c1c(NC(C)=O)sc(C(=O)Nc2ccccc2OC)c1C`, for which the inhibition was -6.26%.

In the case of `Cc1[nH][nH]c(=O)c1C(c1ccc2c(c1)OCO2)c1c(C)[nH][nH]c1=O`, the inhibition is 25.9%.

Consider `S=c1[nH]ccn1-c1ccc(Cl)cc1`, for which the inhibition was -8.82%.

On to `Cc1ccnc(NC(=O)c2ccc(NC(=O)c3ccco3)cc2)c1`, for which the inhibition is -2.95%.

Regarding `CCOC(=O)CNC(=O)/C(=C\c1ccc(F)cc1)NC(=O)c1ccccc1`, the inhibition is -2.16%.

`COc1ccc(C)cc1NC(=O)C(OC(=O)c1cccc(S(=O)(=O)N(C)c2ccccc2)c1)c1ccccc1` (stereo not given): the inhibition is 97.6% (active).

For the molecule `CCOC(=O)c1cnc2[nH]c3ccccc3n2c1=O`, the inhibition was 7.85%.

With `CCOC(=O)C1=C(CC)Nc2ccccc2N=C1NC(=O)c1cccc(S(=O)(=O)N2CCCC2)c1`, the inhibition was 72% (active).

In the case of `COc1ccc(/C=C2\CCc3ccccc3C2=O)c(OC)c1OC`, the inhibition is 8.72%.

As to `CC(=O)Nc1cccc(/C(C)=N/NC(=O)c2c(-c3ccccc3Cl)noc2C)c1`, the inhibition is 3.3%.

As to `CC(C)(C)C(=O)Cn1c(NCCO)nc2ccccc21`, the inhibition is -7.58%.

In the case of `CC(CCc1ccccc1)NCC(O)c1cccc([N+](=O)[O-])c1` (stereo not given), the inhibition is 59.5% (active).

Regarding `O=C(NCc1nnc(SCC(=O)N2CCC(Cc3ccccc3)CC2)o1)c1ccco1`, the inhibition was 25%.

`Cc1cccc(N(C(=O)c2ccc(CN3CCOCC3)o2)C(C(=O)NC2CCCCC2)c2ccc(F)cc2)c1` (stereo not given): the inhibition is -5.01%.

In the case of `CN(Cc1cccc2ncccc12)C(=O)CC1C(=O)NCCN1Cc1ccc(F)cc1` (stereo not given), the inhibition was -8.65%.

For the molecule `O=c1[nH]c(CCl)nc2cc(-c3ccc(Cl)cc3)sc12`, the inhibition is 96.9% (active).

Consider `O=S(=O)(c1ccc2c(c1)OCCO2)N1CCc2ccccc21`, for which the inhibition is -6.88%.

As for `COc1ccccc1N1CCN(C(=O)c2cc(-c3ccc(Br)cc3)on2)CC1`, the inhibition was -7.17%.

As to `CC(O)c1cccc(NC(=O)Cc2cccc3ccccc23)c1` (stereo not given), the inhibition was 4.7%.

Regarding `CCc1nnc(NC(=O)Cc2cccs2)s1`, the inhibition was -5.86%.

In the case of `CC(/C=N/NC(=O)c1ccncc1)=C\c1ccco1`, the inhibition is -2.49%.

Turning to `Cc1c(C(=O)N2CCOCC2)[nH]c2ccc(OCc3ccccc3)cc12`, the inhibition is 88.8% (active).

On to `O=C(Nc1ccccc1)/C(=C/c1ccc([N+](=O)[O-])cc1)NC(=O)c1ccccc1`, for which the inhibition was -0.93%.

Regarding `COc1cccc(C(=O)Oc2cc(C)[nH]c(=O)c2[N+](=O)[O-])c1`, the inhibition was 5.78%.

Turning to `COc1ccc(C(=O)/C=C/c2ccc(OC3CSC3)cc2)cc1`, the inhibition was 75.7% (active).

Turning to `COc1ccc(C)cc1S(=O)(=O)N(CC(=O)Nc1cccc([N+](=O)[O-])c1)c1ccc(C)cc1`, the inhibition is 30.9%.

Consider `CCOC(=O)C1CCN(C(=O)C2(NC(=O)Nc3cccc(F)c3)CCCCC2)CC1`, for which the inhibition was -15.2%.

Turning to `Cc1nnsc1C(=O)Nc1cccc(Cl)c1C`, the inhibition is -7.14%.

For `c1ccc2cc3c(NCCN4CCOCC4)ccnc3cc2c1`, the inhibition was 100% (active).

Regarding `O=C(Cn1c(-c2ccccn2)nc2ccccc21)NCCN1CCOCC1`, the inhibition was -2.96%.

Consider `C=CCN(c1ccc(C(=O)Nc2cc(C)cc(C)c2)cc1)S(C)(=O)=O`, for which the inhibition was 76% (active).

On to `O=C(NNC1=NCCC1)c1cccc(S(=O)(=O)N2CCCCC2)c1`, for which the inhibition was -5.29%.

In the case of `O=C(O)c1ccc(NC(=O)C2CCCCC2)cc1`, the inhibition was -6.65%.

Turning to `OC1CSc2nc3ccccc3n2C1` (stereo not given), the inhibition was 0.82%.

On to `CC(=O)NC(Cc1ccc(F)c(F)c1)C(=O)NC1CCN(c2nnnn2-c2ccccc2)CC1` (stereo not given), for which the inhibition was 9.51%.

In the case of `CC(C)(C)NC(=O)COC(=O)c1cc(Cl)ccc1[N+](=O)[O-]`, the inhibition is 2.68%.

In the case of `CCOC(=O)c1c(NC(=O)CCl)sc(C(=O)N(CC)CC)c1C`, the inhibition was 100% (active).

Turning to `CC(NC(=O)c1ccc(N2CCNCC2)c([N+](=O)[O-])c1)C12CC3CC(CC(C3)C1)C2` (stereo not given), the inhibition was 7.22%.

`CC(C)c1cc(NCc2ccccn2)n2c(nc3ccccc32)c1C#N`: the inhibition was 8.36%.

As for `O=C(c1cccc(S(=O)(=O)Nc2ccccc2Cl)c1)N1CCN(C(=O)c2ccco2)CC1`, the inhibition was -0.85%.

As for `Cc1cccc2cc(CN(Cc3nnnn3Cc3ccccc3)C3CCCC3)c(=O)[nH]c12`, the inhibition is 36.7%.

As for `CS(=O)(=O)N1CCC(C(=O)N2CCN(c3ccccc3)CC2)CC1`, the inhibition is -3.18%.

On to `Cc1ccccc1CN1C[C@@H]2C[C@@H](c3cn(C)nc3-c3ccccc3)N3CCC[C@@]23C1=O`, for which the inhibition is 9.77%.

On to `Nc1ncnc(Nc2cccc(Cl)c2Cl)n1`, for which the inhibition was -0.16%.

In the case of `NNC(=O)c1cnn(-c2ccccc2)c1C(F)(F)F`, the inhibition was -1.35%.

`Clc1ccc(-n2nnnc2-c2cnc(-c3ccccn3)nc2-c2cccs2)cc1`: the inhibition was 61.2% (active).

As for `COc1ccc(NC(=O)CCNS(=O)(=O)c2ccc3c(c2)c(=O)n(C)c(=O)n3C)cc1OC`, the inhibition is -8.95%.

For `C=CCn1c(CCNC(=O)c2ccccc2F)nnc1SCC(=O)Nc1ccc(OC)cc1`, the inhibition is 3.89%.

Regarding `COc1ccccc1OCCC(=O)OCC(=O)NC(=O)NC(C)(C)C`, the inhibition is -5.7%.

As for `O=C(CN1C(=O)/C(=C\c2ccc(C(F)(F)F)cc2)Sc2ccccc21)NCc1ccco1`, the inhibition was 95.1% (active).

With `O=C(c1ccc(Cl)c(Cl)c1)N1CCCC1`, the inhibition was -4.87%.

With `CC(=O)c1ccc2c(c1)c1ccccc1n2CC(C)C`, the inhibition was 9.99%.

With `NNc1nc2c(Cl)cccc2s1`, the inhibition was 99.1% (active).

Turning to `CCOC(=O)CSc1nc(C)cc2c1C(=O)OC2`, the inhibition is 3.71%.

Regarding `CCc1ccccc1N(CC(=O)NCCSCc1ccco1)S(C)(=O)=O`, the inhibition is -4.33%.

As for `CCOC(=O)C1(C)NC(c2ccco2)C2C(=O)N(c3ccccc3)C(=O)C21` (stereo not given), the inhibition is -8.75%.

In general, inhibition refers to the change of the read-out against control, counted positive when it falls.
